IDE exosite inh – insulin-degrading enzyme (human) exo-site inhibition; P14735; purified IDE, FL-6b probe fluorescence polarization; hits give low values; z-score at 20 µM; 17,000 tested, 6.3% active; AID 1259349;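 active = z-score of -3 or lower, meaning strong loss of probe binding signal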;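 also: His-tagged human IDE residues 42-1019 made in E. coli with 30 nM FL-6b probe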
Target sequence (P14735 42-1019 limits assumed): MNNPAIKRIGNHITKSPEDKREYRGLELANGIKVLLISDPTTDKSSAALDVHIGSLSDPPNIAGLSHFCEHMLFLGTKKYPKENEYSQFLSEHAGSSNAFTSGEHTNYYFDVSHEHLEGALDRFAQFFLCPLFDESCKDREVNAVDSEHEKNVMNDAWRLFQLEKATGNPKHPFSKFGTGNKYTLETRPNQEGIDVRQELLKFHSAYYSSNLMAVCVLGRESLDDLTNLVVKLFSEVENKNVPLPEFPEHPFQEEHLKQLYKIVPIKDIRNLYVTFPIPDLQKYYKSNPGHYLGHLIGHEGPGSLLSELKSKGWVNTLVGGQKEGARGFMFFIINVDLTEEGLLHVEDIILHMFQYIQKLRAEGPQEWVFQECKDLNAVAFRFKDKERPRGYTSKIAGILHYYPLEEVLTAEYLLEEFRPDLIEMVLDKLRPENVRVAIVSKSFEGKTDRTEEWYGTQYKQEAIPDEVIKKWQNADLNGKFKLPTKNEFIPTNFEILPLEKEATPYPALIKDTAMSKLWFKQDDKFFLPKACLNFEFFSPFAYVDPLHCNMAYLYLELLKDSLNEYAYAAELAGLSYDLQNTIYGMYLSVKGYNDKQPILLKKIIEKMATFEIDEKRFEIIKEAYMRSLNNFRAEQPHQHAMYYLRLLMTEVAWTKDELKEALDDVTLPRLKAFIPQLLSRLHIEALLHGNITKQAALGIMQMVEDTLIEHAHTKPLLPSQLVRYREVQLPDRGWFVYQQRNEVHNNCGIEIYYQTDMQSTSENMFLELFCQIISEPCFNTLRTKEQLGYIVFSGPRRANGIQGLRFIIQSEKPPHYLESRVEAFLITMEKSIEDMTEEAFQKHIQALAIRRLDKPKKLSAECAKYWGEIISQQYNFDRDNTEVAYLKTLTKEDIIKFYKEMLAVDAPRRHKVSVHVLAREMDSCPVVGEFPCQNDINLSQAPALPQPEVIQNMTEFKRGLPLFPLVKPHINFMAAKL
* = called active by the depositor; ! = not active in a repeat. This is one part of a sample in which hits are shown more often than they occur.

SMILES	IDE exosite inh
COc1ccc2c3c([nH]c2c1)[C@H](CO)N(CC1CC1)CC31CCN(C(=O)Nc2cccc(F)c2)CC1	-0.44
COCC(=O)N1[C@@H](C#N)[C@@H](c2ccc(C3=CCCCC3)cc2)[C@@H]1CO	1.5
COc1ccccc1-c1ccc(C2[C@@H]3CN(C(=O)c4ccncc4)C[C@H]2N3)cc1 (stereo partly drawn)	-7.3*!
CS(=O)(=O)N1[C@H](C#N)[C@@H](c2ccc(-c3ccccc3F)cc2)[C@H]1CO	-2.1
O=C(Nc1cccc(F)c1)N1CC(=O)N2[C@H](C1)[C@@H](c1ccc(-c3cccc(F)c3)cc1)[C@@H]2CO	-1.3
CC(C)C#Cc1ccc([C@@H]2[C@H](CO)N3C(=O)CN(C(=O)NC4CCCC4)C[C@@H]23)cc1	-1.4
COCC(=O)NC[C@@H]1N[C@@H](CO)[C@H]1c1ccc(-c2ccccc2F)cc1	-3.8*
CC(C)CC#Cc1ccc([C@@H]2[C@@H](CO)N3C(=O)CN(C(=O)c4ccc5c(c4)OCO5)C[C@H]23)cc1	1.5
CCS(=O)(=O)N1[C@H](C#N)[C@H](c2ccc(C#Cc3ccccc3F)cc2)[C@@H]1CO	0.48
N#C[C@H]1[C@@H](c2ccccc2)[C@@H](CO)N1C(=O)c1cccnc1	1.1
CN(C)C(=O)c1cccc(-c2ccc(C3[C@@H]4CN(C(=O)c5cnccn5)C[C@H]3N4)cc2)c1 (stereo partly drawn)	0.092
O=C1CN(Cc2ccc(F)cc2)C[C@H]2[C@H](c3ccc(Br)cc3)[C@@H](CO)N12	0.93
C/C=C/c1ccc([C@@H]2[C@@H](CO)N(C(=O)CC)[C@@H]2CNC(=O)CC)cc1	0.66
COc1cccc(-c2ccccc2[C@@H]2[C@@H](C#N)N(C(=O)Cc3ccccc3)[C@H]2CO)c1	-1.1
COc1ccc(-c2ccc([C@H]3[C@@H](C#N)N[C@@H]3CO)cc2)cc1	3.1
CCCNC(=O)NC[C@@H]1[C@H](c2ccc(C3=CCCCC3)cc2)[C@H](CO)N1C(C)=O	-0.32
COCC(=O)N1C[C@@H](C)[C@H](OC)CN(C)C(=O)c2ccc(NC(=O)c3ccc(-c4ccccc4)cc3)cc2OC[C@H]1C	-3
COc1ccc(CN2C[C@H](O)COC[C@H]3O[C@H](CC(=O)N(C)C)CC[C@@H]32)cc1	-1.5
Cc1ccc(-c2ccc([C@@H]3[C@H]4CN(C(=O)c5ccncc5)CCCCN4[C@H]3CO)cc2)cc1	-2.6
O=C(C1CC1)N1CC(=O)N2[C@H](CO)[C@@H](c3ccc(C#Cc4cccc(F)c4)cc3)[C@@H]2C1	-5.7*
CN(C)C(=O)c1cccc(-c2ccc([C@@H]3[C@@H](C#N)N(C(=O)C4CCC4)[C@@H]3CO)cc2)c1	-4.2*
N#Cc1ccc(-c2ccc([C@H]3[C@@H](CO)N4C(=O)CN(C(=O)C5CCCC5)C[C@H]34)cc2)cc1	1.5
CC(C)NC(=O)N1CC(=O)N2[C@H](C1)[C@@H](c1ccc(/C=C/c3ccccc3)cc1)[C@@H]2CO	-2.8
COc1cccc(C(=O)Nc2ccc3c(c2)C(=O)N(C)[C@H]2CC[C@@H](CC(=O)NCc4ccc(F)cc4)O[C@H]2CO3)c1	-2.9
COc1ccc(-c2ccc([C@@H]3[C@H]4CN(C(=O)c5cccnc5)CC(=O)N4[C@H]3CO)cc2)cc1	1.7
SMILES	IDE exosite inh
CC(C)[C@H]1C/C=C\CCNC(=O)[C@@H](C)CC(=O)N1	-0.95
Cc1cccc(-c2ccc([C@@H]3[C@H](CO)N4CCCCN(C(=O)c5ccncc5)C[C@@H]34)cc2)c1	-12*
O=C(N[C@H]1CC[C@H](CC(=O)N2CCOCC2)O[C@@H]1CO)c1cccc(F)c1	-0.96
O=C(NC1CCCCC1)N1CC(=O)N2[C@H](C1)[C@@H](c1ccc(/C=C/c3ccccc3)cc1)[C@@H]2CO	-1.7
N#C[C@H]1[C@@H](c2ccccc2C2=CCCC2)[C@@H](CO)N1C(=O)c1cccc(F)c1	0.12
O=C(NC1CCCCC1)N1CC(=O)N2[C@@H](CO)[C@H](c3ccc(-c4cccc(F)c4)cc3)[C@@H]2C1	-1.2
CC(C)NC(=O)N1CCCCN2[C@H](CO)[C@H](c3ccc(Br)cc3)[C@H]2C1	2.4
Cc1cccc(-c2ccc([C@@H]3[C@H](CO)N4CCCCN(S(=O)(=O)c5cccc(C)c5)C[C@@H]34)cc2)c1	-2.8
COc1ccccc1NC(=O)N1CC(=O)N2[C@H](CO)[C@H](c3ccc(-c4ccc(F)cc4)cc3)[C@@H]2C1	0.041
N#C[C@H]1[C@@H](c2ccc(-c3ccncc3)cc2)[C@@H](CO)N1C(=O)C1CCCCC1	3.7
COc1ccc(-c2ccc([C@@H]3[C@H](CO)N4C(=O)CN(C(=O)c5cccnc5)C[C@@H]34)cc2)cc1	-1.5
C/C=C/c1ccc([C@H]2[C@@H](CO)N3C(=O)CN(C(=O)c4cnccn4)C[C@@H]23)cc1	2.8
CCCNC(=O)N1CC(=O)N2[C@H](CO)[C@H](c3ccc(C#Cc4cccc(OC)c4)cc3)[C@@H]2C1	-2
O=C(CN1CCOCC1)N1CCCCN2[C@@H](CO)[C@@H](c3ccc(-c4ccccc4F)cc3)[C@@H]2C1	-5.1*
CCCC#Cc1ccc([C@@H]2[C@@H](CO)N3C(=O)CN(C(=O)NCCC)C[C@@H]23)cc1	1.7
CCC(=O)N1CC(=O)N2[C@H](CO)[C@@H](c3ccc(C#Cc4cccc(OC)c4)cc3)[C@@H]2C1	-5.2*
O=C1CN(Cc2ccc(F)cc2)C[C@H]2[C@H](c3ccc(-c4ccccc4F)cc3)[C@@H](CO)N12	-1.2
Cc1ccccc1S(=O)(=O)N1CCCCN2[C@H](CO)[C@H](c3ccc(-c4cncnc4)cc3)[C@H]2C1	5.4
CC(=O)N1[C@H](CO)[C@@H]2c3ccccc3N(C(=O)c3ccc(F)cc3)C[C@@H]21	-0.32
O=C(NC1CCCC1)N1CCCCN2[C@@H](CO)[C@@H](c3ccc(/C=C/c4ccccc4)cc3)[C@@H]2C1	-8.4*
COc1ccc(-c2ccc([C@H]3[C@@H](CO)N4C(=O)CN(C(=O)c5ccccn5)C[C@@H]34)cc2)cc1	-1.3
COc1ccc(C#Cc2ccc([C@H]3[C@H]4CN(C)CCCCN4[C@H]3CO)cc2)cc1	-0.084
OC[C@H]1[C@H](c2ccc(-c3ccc(F)cc3)cc2)[C@H]2CN(Cc3cccnc3)CCCCN21	1.4
COc1ccccc1-c1ccccc1[C@@H]1[C@@H](C#N)N(C(=O)CN(C)C)[C@@H]1CO	-0.39
CC(C)CC#Cc1ccc([C@@H]2[C@@H](CO)N3C(=O)CN(S(C)(=O)=O)C[C@@H]23)cc1	4.1
SMILES	IDE exosite inh
N#C[C@H]1[C@@H](c2ccccc2C2=CCCCC2)[C@@H](CO)N1C(=O)c1cccc(F)c1	2.9
O=C(Nc1ccccc1)N1CCCCN2[C@H](C1)[C@@H](c1ccc(C#Cc3ccccc3)cc1)[C@@H]2CO	0.19
O=C(C1CCOCC1)N1CC(=O)N2[C@H](CO)[C@@H](c3ccc(/C=C/c4ccccc4)cc3)[C@@H]2C1	-5.5*
C/C=C/c1ccc(C2[C@H]3CNC[C@@H]2N3S(=O)(=O)c2c(C)noc2C)cc1 (stereo partly drawn)	1.2
COc1ccc2c3c([nH]c2c1)[C@H](CO)N(Cc1ccccn1)CC31CCN(C(C)=O)CC1	-2.8
OC[C@@H]1[C@H](c2ccc(Br)cc2)[C@H]2CN(Cc3ccccn3)CCCCN12	0.72
O=C(c1cccnc1)N1CC(=O)N2[C@@H](CO)[C@H](c3ccc(-c4ccc(F)cc4)cc3)[C@@H]2C1	2.7
CCCC#Cc1ccc([C@H]2[C@@H](CO)N3C(=O)CN(S(=O)(=O)Cc4ccccc4)C[C@H]23)cc1	3

Bioassay records (PubChem BioAssay)
